Tests used:
Experiment in all cases: DAPPL (digital affinity profiling via proximity ligation, sequencing); 10 mM Tris-HCl pH 7.5, 50 mM NaCl, 1 mM DTT, 4% glycerol, room temperature, 30 min; GST-TFs on glutathione beads, 16-mer random dsDNA library, 0.1% formaldehyde crosslink after washing; high values mean tight binding
FLI1 = target: T1, FLI1 (Homo sapiens, UniProt Q01543 1-452); details: protein: recombinant; tags: N-terminal GST; dsDNA, one strand shown
T1 sequence: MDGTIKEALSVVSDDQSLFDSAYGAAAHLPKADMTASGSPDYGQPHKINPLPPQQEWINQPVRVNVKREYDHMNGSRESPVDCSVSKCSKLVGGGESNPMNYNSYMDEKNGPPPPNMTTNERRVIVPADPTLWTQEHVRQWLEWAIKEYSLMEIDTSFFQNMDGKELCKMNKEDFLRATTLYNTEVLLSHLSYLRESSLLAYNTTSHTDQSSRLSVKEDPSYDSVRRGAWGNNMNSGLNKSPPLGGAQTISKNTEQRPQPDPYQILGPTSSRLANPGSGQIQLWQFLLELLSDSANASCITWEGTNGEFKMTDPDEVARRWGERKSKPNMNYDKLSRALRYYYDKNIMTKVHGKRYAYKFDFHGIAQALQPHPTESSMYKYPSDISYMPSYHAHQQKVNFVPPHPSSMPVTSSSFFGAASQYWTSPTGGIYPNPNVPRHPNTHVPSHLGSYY
Procedure, shortened: (§1)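 In yeast, human transcription factors were expressed with a GST fusion, then pulled down on glutathione beads and given DNA barcodes. Pooled with a tag-only sample, they were exposed to 200 nmole of a 16-mer random double-stranded DNA library (Tris/NaCl/DTT/glycerol buffer, room temperature, 30 min), washed, crosslinked with 0.1% formaldehyde, proximity-ligated using BsaI/T4 ligase for 1 h at 37 °C, PCR-amplified and read on an Illumina NextSeq500. Each hexamer's frequency of reads for a factor, divided by the matching frequency for the tag-only sample, gives the binding signal.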

ELK1 = target: T2, ELK1 (Homo sapiens, UniProt P19419 1-428); details: protein: recombinant; tags: N-terminal GST; dsDNA, one strand shown
T2 sequence: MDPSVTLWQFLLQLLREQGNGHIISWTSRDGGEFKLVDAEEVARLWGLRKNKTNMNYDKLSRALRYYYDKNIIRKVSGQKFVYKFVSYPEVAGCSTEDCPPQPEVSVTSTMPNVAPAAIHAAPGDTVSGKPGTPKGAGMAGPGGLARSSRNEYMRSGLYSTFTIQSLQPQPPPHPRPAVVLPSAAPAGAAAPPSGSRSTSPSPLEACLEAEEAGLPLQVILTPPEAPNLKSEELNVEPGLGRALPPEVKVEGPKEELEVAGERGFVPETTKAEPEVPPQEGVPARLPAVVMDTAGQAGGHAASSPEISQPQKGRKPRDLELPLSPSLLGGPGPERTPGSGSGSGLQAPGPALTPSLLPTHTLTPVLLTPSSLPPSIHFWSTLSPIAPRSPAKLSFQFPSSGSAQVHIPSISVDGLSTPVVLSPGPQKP
Procedure, shortened: as §1

GABPA = target: T3, GABPA (Homo sapiens, UniProt Q06546 1-454); details: protein: recombinant; tags: N-terminal GST; dsDNA, one strand shown
T3 sequence: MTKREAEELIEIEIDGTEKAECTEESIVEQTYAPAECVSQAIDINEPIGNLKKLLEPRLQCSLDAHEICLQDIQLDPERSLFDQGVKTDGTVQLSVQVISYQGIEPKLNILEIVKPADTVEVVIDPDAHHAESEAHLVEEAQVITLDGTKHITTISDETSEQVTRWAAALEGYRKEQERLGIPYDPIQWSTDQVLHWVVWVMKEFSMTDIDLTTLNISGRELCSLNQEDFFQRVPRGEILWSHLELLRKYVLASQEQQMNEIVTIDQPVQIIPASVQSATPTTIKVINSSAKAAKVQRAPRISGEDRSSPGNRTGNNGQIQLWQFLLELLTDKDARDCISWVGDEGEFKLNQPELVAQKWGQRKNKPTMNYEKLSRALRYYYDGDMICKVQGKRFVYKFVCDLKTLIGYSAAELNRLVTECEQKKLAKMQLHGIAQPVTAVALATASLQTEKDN
Procedure, shortened: as §1

ERG = target: T4, ERG (Homo sapiens, UniProt P11308 1-479); details: protein: recombinant; tags: N-terminal GST; dsDNA, one strand shown
T4 sequence: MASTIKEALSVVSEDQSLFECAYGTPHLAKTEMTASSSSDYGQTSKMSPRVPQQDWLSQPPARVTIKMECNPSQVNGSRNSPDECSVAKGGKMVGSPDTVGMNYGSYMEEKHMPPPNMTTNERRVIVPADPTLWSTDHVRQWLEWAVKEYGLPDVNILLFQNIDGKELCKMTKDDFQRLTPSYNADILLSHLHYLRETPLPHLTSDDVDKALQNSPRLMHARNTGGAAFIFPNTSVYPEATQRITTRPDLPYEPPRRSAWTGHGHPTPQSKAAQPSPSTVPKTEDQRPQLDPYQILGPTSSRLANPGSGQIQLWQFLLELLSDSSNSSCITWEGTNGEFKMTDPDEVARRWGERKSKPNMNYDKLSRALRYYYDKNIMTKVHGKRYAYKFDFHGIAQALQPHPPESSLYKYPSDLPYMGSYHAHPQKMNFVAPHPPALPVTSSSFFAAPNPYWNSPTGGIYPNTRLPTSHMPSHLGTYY
Procedure, shortened: as §1

ELF1 = ELF1 (Homo sapiens, UniProt P32519 1-619); details: protein: recombinant; tags: N-terminal GST; dsDNA, one strand shown
Sequence of ELF1 (P32519 whole entry): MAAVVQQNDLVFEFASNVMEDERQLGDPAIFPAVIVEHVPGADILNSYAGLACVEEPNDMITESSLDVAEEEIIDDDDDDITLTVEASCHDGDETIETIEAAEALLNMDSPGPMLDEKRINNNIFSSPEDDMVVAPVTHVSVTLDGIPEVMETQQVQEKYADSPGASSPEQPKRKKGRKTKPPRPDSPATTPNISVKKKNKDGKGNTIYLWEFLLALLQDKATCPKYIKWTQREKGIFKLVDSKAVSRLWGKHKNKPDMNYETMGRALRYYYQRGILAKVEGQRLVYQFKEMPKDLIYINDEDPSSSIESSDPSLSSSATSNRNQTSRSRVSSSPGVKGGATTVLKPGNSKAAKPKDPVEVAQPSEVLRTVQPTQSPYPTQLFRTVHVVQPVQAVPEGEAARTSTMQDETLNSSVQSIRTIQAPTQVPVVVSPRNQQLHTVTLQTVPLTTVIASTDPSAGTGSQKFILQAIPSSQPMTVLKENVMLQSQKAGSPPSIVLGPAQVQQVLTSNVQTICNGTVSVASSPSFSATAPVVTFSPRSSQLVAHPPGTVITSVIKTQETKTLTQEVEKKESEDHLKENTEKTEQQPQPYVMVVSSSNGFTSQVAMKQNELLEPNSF
Procedure, shortened: as §1

EHF = target: T5, EHF (Homo sapiens, UniProt Q9NZC4 1-300); details: protein: recombinant; tags: N-terminal GST; dsDNA, one strand shown
T5 sequence: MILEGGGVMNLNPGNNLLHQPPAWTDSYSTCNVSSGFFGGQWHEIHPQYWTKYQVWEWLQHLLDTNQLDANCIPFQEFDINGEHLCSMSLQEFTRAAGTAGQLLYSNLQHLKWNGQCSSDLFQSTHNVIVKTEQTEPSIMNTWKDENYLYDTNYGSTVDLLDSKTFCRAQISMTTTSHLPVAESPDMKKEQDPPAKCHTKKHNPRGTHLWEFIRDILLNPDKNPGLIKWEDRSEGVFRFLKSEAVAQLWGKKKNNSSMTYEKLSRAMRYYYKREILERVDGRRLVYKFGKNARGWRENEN
Procedure, shortened: as §1

SPI1 = SPI1 (Homo sapiens, UniProt P17947 1-270); details: protein: recombinant; tags: N-terminal GST; dsDNA, one strand shown
Procedure, shortened: as §1

SPIB = SPIB (Homo sapiens, UniProt Q01892 1-262); details: protein: recombinant; tags: N-terminal GST; dsDNA, one strand shown
Sequence of SPIB (Q01892 whole entry): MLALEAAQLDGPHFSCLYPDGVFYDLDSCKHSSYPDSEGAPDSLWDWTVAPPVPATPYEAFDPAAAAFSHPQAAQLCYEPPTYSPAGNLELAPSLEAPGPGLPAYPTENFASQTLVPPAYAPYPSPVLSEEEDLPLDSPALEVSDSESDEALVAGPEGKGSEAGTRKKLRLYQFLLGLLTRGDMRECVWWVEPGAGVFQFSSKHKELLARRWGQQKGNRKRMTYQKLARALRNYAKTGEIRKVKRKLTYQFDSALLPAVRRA
Procedure, shortened: as §1

ELK3 = target: T6, ELK3 (Homo sapiens, UniProt P41970 1-407); details: protein: recombinant; tags: N-terminal GST; dsDNA, one strand shown
T6 sequence: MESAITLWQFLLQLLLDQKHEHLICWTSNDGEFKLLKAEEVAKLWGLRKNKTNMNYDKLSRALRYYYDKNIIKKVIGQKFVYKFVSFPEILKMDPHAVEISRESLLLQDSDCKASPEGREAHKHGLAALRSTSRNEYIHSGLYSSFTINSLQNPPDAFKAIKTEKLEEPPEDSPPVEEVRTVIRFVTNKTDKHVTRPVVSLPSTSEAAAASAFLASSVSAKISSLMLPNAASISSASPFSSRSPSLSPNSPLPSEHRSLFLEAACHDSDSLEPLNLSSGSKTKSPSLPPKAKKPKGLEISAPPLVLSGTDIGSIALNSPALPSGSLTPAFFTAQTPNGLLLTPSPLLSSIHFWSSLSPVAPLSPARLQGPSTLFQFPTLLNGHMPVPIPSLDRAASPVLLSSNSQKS
Procedure, shortened: as §1

FEV = target: T7, FEV (Homo sapiens, UniProt Q99581 1-238); details: protein: recombinant; tags: N-terminal GST; dsDNA, one strand shown
T7 sequence: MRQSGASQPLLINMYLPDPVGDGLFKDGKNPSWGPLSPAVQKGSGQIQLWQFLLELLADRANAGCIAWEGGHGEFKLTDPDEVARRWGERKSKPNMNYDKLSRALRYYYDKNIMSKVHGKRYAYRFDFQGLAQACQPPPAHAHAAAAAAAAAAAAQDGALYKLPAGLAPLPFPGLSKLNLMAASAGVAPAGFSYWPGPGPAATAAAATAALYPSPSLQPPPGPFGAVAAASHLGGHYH
Procedure, shortened: as §1

ETV5 = ETV5 (Homo sapiens, UniProt P41161 1-510); details: protein: recombinant; tags: N-terminal GST; dsDNA, one strand shown
Sequence of ETV5 (P41161 whole entry): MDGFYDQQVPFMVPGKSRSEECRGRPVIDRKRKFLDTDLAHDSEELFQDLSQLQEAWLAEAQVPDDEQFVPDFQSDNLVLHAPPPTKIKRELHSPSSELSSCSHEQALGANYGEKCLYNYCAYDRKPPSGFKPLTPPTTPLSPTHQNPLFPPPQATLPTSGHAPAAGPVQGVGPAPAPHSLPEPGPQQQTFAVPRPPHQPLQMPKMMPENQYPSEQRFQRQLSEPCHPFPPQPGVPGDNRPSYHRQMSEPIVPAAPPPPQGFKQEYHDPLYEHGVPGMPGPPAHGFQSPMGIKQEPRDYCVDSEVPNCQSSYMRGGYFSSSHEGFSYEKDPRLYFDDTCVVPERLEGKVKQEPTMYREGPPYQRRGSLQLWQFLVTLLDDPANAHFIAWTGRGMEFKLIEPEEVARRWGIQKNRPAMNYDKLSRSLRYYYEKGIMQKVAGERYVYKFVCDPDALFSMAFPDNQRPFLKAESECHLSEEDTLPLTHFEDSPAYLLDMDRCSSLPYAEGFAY
Procedure, shortened: as §1

HSF1 = HSF1 (Homo sapiens, UniProt Q00613 1-529); details: protein: recombinant; tags: N-terminal GST; chain copies: 3; dsDNA, one strand shown
Sequence of HSF1 (Q00613 whole entry): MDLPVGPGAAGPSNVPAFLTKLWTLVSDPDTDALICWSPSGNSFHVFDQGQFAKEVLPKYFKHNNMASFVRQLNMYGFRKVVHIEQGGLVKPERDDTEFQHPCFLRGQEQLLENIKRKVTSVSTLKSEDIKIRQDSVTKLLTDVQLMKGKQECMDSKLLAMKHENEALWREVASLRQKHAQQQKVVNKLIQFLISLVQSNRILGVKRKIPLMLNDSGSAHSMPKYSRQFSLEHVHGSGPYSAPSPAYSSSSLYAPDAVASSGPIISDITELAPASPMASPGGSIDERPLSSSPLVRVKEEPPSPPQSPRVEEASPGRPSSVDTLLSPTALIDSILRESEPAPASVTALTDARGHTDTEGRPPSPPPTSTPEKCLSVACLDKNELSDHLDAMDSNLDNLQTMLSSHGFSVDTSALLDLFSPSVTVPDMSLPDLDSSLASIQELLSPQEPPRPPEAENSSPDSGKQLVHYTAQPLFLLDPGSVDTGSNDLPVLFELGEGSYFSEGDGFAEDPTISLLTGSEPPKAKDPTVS
Procedure, shortened: as §1

SPIC = target: T8, SPIC (Homo sapiens, UniProt Q8N5J4 1-248); details: protein: recombinant; tags: N-terminal GST; dsDNA, one strand shown
T8 sequence: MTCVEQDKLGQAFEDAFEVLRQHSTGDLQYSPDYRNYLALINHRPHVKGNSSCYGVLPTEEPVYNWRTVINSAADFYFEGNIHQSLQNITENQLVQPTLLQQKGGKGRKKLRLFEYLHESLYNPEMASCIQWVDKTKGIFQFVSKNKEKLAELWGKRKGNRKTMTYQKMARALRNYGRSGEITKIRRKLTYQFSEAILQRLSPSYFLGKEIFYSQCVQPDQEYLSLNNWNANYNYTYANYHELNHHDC
Procedure, shortened: as §1

ELF4 = ELF4 (Homo sapiens, UniProt Q99607 1-663); details: protein: recombinant; tags: N-terminal GST; dsDNA, one strand shown
Sequence of ELF4 (Q99607 whole entry): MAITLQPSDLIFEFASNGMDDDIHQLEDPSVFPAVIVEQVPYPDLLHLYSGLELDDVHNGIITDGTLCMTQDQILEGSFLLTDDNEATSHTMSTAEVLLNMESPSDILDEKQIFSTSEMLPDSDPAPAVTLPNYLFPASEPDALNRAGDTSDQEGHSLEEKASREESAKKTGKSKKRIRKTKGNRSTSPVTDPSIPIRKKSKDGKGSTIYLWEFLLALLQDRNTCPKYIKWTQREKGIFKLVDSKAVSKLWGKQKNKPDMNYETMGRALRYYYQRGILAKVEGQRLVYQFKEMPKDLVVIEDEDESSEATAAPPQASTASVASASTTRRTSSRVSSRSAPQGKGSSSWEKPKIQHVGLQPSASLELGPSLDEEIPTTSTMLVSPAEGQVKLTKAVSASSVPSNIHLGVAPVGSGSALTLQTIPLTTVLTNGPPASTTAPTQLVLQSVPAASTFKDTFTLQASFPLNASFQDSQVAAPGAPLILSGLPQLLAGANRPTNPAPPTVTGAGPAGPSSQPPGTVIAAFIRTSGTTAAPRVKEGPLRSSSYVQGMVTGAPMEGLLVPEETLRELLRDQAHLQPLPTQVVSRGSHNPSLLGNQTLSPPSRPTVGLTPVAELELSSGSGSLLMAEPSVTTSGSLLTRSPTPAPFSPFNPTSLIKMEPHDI
Procedure, shortened: as §1

ELK4 = target: T9, ELK4 (Homo sapiens, UniProt P28324-2 1-405); details: protein: recombinant; tags: N-terminal GST; dsDNA, one strand shown
T9 sequence: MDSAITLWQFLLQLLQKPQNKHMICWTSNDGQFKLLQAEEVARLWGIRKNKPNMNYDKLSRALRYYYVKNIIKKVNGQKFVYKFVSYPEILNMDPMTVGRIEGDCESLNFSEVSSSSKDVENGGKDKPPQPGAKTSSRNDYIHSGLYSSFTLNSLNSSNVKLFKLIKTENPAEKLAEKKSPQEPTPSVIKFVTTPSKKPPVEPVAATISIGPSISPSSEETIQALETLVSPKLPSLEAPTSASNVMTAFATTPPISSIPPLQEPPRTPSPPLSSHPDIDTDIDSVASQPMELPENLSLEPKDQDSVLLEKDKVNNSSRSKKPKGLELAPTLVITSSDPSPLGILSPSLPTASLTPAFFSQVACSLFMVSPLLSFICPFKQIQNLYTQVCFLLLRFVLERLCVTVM
Procedure, shortened: as §1

ETV2 = target: T10, ETV2 (Homo sapiens, UniProt O00321 1-342); details: protein: recombinant; tags: N-terminal GST; dsDNA, one strand shown
T10 sequence: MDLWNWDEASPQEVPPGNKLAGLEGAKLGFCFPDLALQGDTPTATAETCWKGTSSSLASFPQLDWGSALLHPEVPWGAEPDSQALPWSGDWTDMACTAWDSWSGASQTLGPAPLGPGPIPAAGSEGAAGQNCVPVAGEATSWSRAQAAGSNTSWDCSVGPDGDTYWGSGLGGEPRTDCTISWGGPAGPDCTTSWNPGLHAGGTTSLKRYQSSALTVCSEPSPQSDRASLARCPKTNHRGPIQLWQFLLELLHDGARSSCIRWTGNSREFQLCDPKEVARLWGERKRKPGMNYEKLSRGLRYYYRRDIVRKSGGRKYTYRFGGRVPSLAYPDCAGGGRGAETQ
Procedure, shortened: as §1

ELF3 = target: T11, ELF3 (Homo sapiens, UniProt P78545 1-371); details: protein: recombinant; tags: N-terminal GST; dsDNA, one strand shown
T11 sequence: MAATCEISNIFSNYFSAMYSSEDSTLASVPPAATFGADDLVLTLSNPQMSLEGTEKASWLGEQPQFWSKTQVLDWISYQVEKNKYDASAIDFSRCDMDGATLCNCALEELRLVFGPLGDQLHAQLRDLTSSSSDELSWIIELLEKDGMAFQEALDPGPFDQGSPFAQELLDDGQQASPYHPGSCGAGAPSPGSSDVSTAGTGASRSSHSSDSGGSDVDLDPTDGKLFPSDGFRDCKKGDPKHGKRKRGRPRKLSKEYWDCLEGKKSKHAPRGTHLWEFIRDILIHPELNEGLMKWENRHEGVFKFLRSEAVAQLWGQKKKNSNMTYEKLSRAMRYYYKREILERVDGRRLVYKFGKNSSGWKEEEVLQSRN
Procedure, shortened: as §1

ETV1 = ETV1 (Homo sapiens, UniProt P50549 1-477); details: protein: recombinant; tags: N-terminal GST; dsDNA, one strand shown
Sequence of ETV1 (P50549 whole entry): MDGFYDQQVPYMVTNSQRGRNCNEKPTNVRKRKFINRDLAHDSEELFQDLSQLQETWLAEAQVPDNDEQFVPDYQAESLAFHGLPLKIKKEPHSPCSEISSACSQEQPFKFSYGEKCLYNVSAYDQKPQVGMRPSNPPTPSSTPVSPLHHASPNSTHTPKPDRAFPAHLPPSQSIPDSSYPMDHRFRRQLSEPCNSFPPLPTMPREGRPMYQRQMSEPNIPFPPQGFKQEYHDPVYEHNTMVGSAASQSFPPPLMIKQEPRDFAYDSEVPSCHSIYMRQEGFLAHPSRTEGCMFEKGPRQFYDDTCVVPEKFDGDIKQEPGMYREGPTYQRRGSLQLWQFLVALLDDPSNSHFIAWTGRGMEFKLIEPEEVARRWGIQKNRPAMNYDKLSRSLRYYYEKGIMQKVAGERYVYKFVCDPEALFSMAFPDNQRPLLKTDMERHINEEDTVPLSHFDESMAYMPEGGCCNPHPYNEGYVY
Procedure, shortened: as §1

CAGGAA
binding signal (FLI1): 1.63 fold enrichment (6-mer frequency, TF over GST control)
binding signal (ELK1): 1.57 fold enrichment (6-mer frequency, TF over GST control)
binding signal (GABPA): 1.5 fold enrichment (6-mer frequency, TF over GST control)
binding signal (ERG): 1.83 fold enrichment (6-mer frequency, TF over GST control)
binding signal (ELF1): 1.48 fold enrichment (6-mer frequency, TF over GST control)
binding signal (EHF): 1.79 fold enrichment (6-mer frequency, TF over GST control)
binding signal (SPI1): 1.96 fold enrichment (6-mer frequency, TF over GST control)
binding signal (SPIB): 1.69 fold enrichment (6-mer frequency, TF over GST control)
binding signal (ELK3): 1.57 fold enrichment (6-mer frequency, TF over GST control)
binding signal (FEV): 1.51 fold enrichment (6-mer frequency, TF over GST control)
binding signal (ETV5): 1.79 fold enrichment (6-mer frequency, TF over GST control)
binding signal (HSF1): 1.04 fold enrichment (6-mer frequency, TF over GST control)
binding signal (SPIC): 1.65 fold enrichment (6-mer frequency, TF over GST control)
binding signal (ELF4): 1.52 fold enrichment (6-mer frequency, TF over GST control)
binding signal (ELK4): 1.37 fold enrichment (6-mer frequency, TF over GST control)
binding signal (ETV2): 1.6 fold enrichment (6-mer frequency, TF over GST control)
binding signal (ELF3): 1.86 fold enrichment (6-mer frequency, TF over GST control)
binding signal (ETV1): 1.74 fold enrichment (6-mer frequency, TF over GST control)

From article PMC7862700, “An all-to-all approach to the identification of sequence-specific readers for epigenetic DNA modifications on cytosine”
